The results in this text go back to PubChem BioAssay (EPA / NIEHS).

Active and inactive are the calls of the source. Rule for the calls: active = hit-call score of the fitted dose curve at least 0.9, where 1 is the maximum; inactive = score below 0.9.

Read-out in the first assay: Interleukin-8 (IL8), CXCL8 (gene 3576)
In words: BSK_3C_IL8: BioMAP Diversity Plus: 3C Assay for Interleukin-8 (IL8) Biomarker Activity (AID 2283020). To be noted: primary human endothelial cells (HUVEC); actives raise or lower the signal. The procedure, abridged: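 Primary human umbilical vein endothelial cells (3C system) were exposed to test chemical for 24 h, then IL-8 was quantified by ELISA. Responses were fitted bidirectionally against DMSO vehicle as baseline.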
`C=CCCCCCCCCCCCC`: the outcome was inactive.
As for `CCCCc1nc2cccnc2n1Cc1ccc(-c2ccccc2-c2nnn[nH]2)cc1`, the result was inactive.
Consider `S=c1[nH]c2ccccc2s1`, for which the outcome was inactive.
For `CC(=O)O`, the result was inactive.
On the same count and under the same terms, as for `O=C1CCCCC1`, the entry is “inactive”.
For the compound `CCc1nc(N)nc(N)c1-c1ccc(Cl)cc1`, the outcome was inactive.
`c1ccc2occc2c1`: the outcome was inactive.
`COc1ccc(OC(F)(F)F)cc1CN[C@H]1CCCN[C@H]1c1ccccc1`: the outcome was inactive.
Take `NC=O`: the result was inactive.
Same read-out and setting: the same measure for `CC(C)(C)c1ccccc1`: “inactive”.
On the same count and under the same terms, as for `O=C(NS(=O)(=O)/C=C/c1cccs1)c1ccc(F)cc1Br`, the entry is “inactive”; as for `CCCCCCCCCC[N+](C)(C)[O-]`, “inactive”; as for `CC1(C)C(=O)NC(=O)N1CO`, “inactive”.
Take `NC1CCCCC1`: the outcome was inactive.
Still for that read-out and setting: the same measure for `Cc1cn([C@H]2C=C[C@@H](CO)O2)c(=O)[nH]c1=O`: “inactive”.
Still for that read-out and setting: the same measure for `CC(=O)OC1CC(C)OC(C)O1` (stereo not drawn): “inactive”; for `O=C(O)c1[nH]n(-c2ccc(S(=O)(=O)O)cc2)c(=O)c1N=Nc1ccc(S(=O)(=O)O)cc1`: “inactive”.
`CC(COCC(C)OC(=O)c1ccccc1)OC(=O)c1ccccc1` (stereo not drawn): the result was inactive.
On the same count and under the same terms, the same measure for `CCCC(=O)O`: “inactive”.
For `CN(C)CCCN1c2ccccc2Sc2ccc(Cl)cc21`, the AC50 is 20 µM (active).
Same read-out and setting: the same measure for `CCN(CC)CCOc1ccc(C(=C(Cl)c2ccccc2)c2ccccc2)cc1`: 10.9 µM (active).
Regarding `O=NO`, the outcome was inactive.
The same measure, in the same setting: the same measure for `COC(=O)CCCC(=O)OC`: “inactive”.
In the case of `NCCOCCOCCN`, the result was inactive.
On the same count and under the same terms, as for `CCc1cc(C2=C(C(=O)O)N(c3ccccc3C(F)(F)F)S(=O)(=O)c3ccccc32)cc2c1OCO2`, the entry is “inactive”; as for `CCCCCCC(CCCCCCCCCCC(=O)OCC(COC(C)=O)OC(C)=O)OC(C)=O` (stereo not drawn), “inactive”.
As to `O=C(N[C@@H](c1ccccc1)[C@@H]1CCCCN1)c1cccc(C(F)(F)F)c1Cl`, the half-maximal activity concentration (AC50) is 12.7 µM (active).
Consider `Oc1ccccc1O`, for which the result was inactive.
Still for that read-out and setting: as for `Oc1ccc(O)cc1`, the entry is “inactive”.

Read-out in another assay: Monokine induced gamma interferon (MIG), CXCL9 (gene 4283)
Nature of the assay: BSK_3C_MIG: BioMAP Diversity Plus: 3C Assay for Monokine induced gamma interferon (MIG) Biomarker Activity (AID 2283021).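 For AC50: MIG protein level measured by immunoassay in the treated endothelial cultures.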 The note with it: primary human endothelial cells (HUVEC); actives raise or lower the signal. The procedure, abridged: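 Primary human umbilical vein endothelial cells in the 3C system were exposed to chemical for 24 h, after which MIG was quantified by ELISA. Activity was fitted bidirectionally against DMSO as negative control and baseline.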
Take `C=CCCCCCCCCCCCC`: the result was inactive.
On the same count and under the same terms, as for `CCCCc1nc2cccnc2n1Cc1ccc(-c2ccccc2-c2nnn[nH]2)cc1`, the entry is “inactive”.
Still for that read-out and setting: the same measure for `S=c1[nH]c2ccccc2s1`: “inactive”; for `CC(=O)O`: “inactive”.
Same read-out and setting: as for `O=C1CCCCC1`, the entry is “inactive”; as for `CCc1nc(N)nc(N)c1-c1ccc(Cl)cc1`, “inactive”; as for `c1ccc2occc2c1`, “inactive”.
`COc1ccc(OC(F)(F)F)cc1CN[C@H]1CCCN[C@H]1c1ccccc1`: the result was inactive.
The same measure, in the same setting: as for `NC=O`, the entry is “inactive”; as for `CC(C)(C)c1ccccc1`, “inactive”.
Same read-out and setting: the same measure for `O=C(NS(=O)(=O)/C=C/c1cccs1)c1ccc(F)cc1Br`: “inactive”; for `CCCCCCCCCC[N+](C)(C)[O-]`: “inactive”; for `CC1(C)C(=O)NC(=O)N1CO`: “inactive”.
The same measure, in the same setting: the same measure for `NC1CCCCC1`: “inactive”.
For `Cc1cn([C@H]2C=C[C@@H](CO)O2)c(=O)[nH]c1=O`, the result was inactive.
Consider `CC(=O)OC1CC(C)OC(C)O1` (stereo not drawn), for which the outcome was inactive.
Same read-out and setting: the same measure for `O=C(O)c1[nH]n(-c2ccc(S(=O)(=O)O)cc2)c(=O)c1N=Nc1ccc(S(=O)(=O)O)cc1`: “inactive”.
Still for that read-out and setting: the same measure for `CC(COCC(C)OC(=O)c1ccccc1)OC(=O)c1ccccc1` (stereo not drawn): “inactive”.
Consider `CCCC(=O)O`, for which the result was inactive.
As for `CN(C)CCCN1c2ccccc2Sc2ccc(Cl)cc21`, the AC50 is 32.2 µM (active).
The same measure, in the same setting: the same measure for `CCN(CC)CCOc1ccc(C(=C(Cl)c2ccccc2)c2ccccc2)cc1`: 15.1 µM (active).
As for `O=NO`, the outcome was inactive.
As to `COC(=O)CCCC(=O)OC`, the outcome was inactive.
On the same count and under the same terms, as for `NCCOCCOCCN`, the entry is “inactive”; as for `CCc1cc(C2=C(C(=O)O)N(c3ccccc3C(F)(F)F)S(=O)(=O)c3ccccc32)cc2c1OCO2`, “inactive”.
Still for that read-out and setting: as for `CCCCCCC(CCCCCCCCCCC(=O)OCC(COC(C)=O)OC(C)=O)OC(C)=O` (stereo not drawn), the entry is “inactive”; as for `O=C(N[C@@H](c1ccccc1)[C@@H]1CCCCN1)c1cccc(C(F)(F)F)c1Cl`, “inactive”.
The same measure, in the same setting: the same measure for `Oc1ccccc1O`: “inactive”.
For `Oc1ccc(O)cc1`, the result was inactive.
